# Assay results: the supplement of paper PMC8728848
# Shown is part of a subset that was picked to be rich in the strongest signals.
# B1: GST Gap3 (Streptococcus parasanguinis) (protein)
# chain: MTKQLISEIYWNEIRKGENYLYGSQIKFQEDLVNFYNPQLASGKPIVTFKSRTNYQGDRHSPDLPILIQGNRYLLEYQIDAVPANSFFLQLDFFNRQAEQIESIVLRNSGESFIFPKDTFTYTLTLMSAGCQSVTYQKFMIYDINDEEKKNHIVENRYLRELLPKDLDLVKNLIEYI
# Legend:
# Assay in all cases: glycan array binding signal (z-score within array); higher = stronger binding
# Settings in all cases: glycan notation: IUPAC condensed, linker removed
# [1] = target: Fuc(a1-2)Gal(b1-3)GlcNAc(b1-3)[Fuc(a1-3)[Gal(b1-4)]GlcNAc(b1-6)]Gal(b1-4)Glc
# Summary of the method: (§1)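 Glycan array data were curated from 3228 arrays in the Consortium for Functional Glycomics database and kept only where the protein sequence was available. Glycan names were converted to IUPAC-condensed notation, and columns mapping to the same glycan were averaged. The binding signal is a within-array Z-score, averaged across arrays of the same protein sequence at different concentrations or buffers and across linkers. Negative Z-scores can be read as non-binding.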
# [2] = target: Fuc(a1-2)Gal(b1-3)[Fuc(a1-4)]GlcNAc(b1-2)Man(a1-3)[Fuc(a1-2)Gal(b1-3)[Fuc(a1-4)]GlcNAc(b1-2)Man(a1-3)]Man(b1-4)GlcNAc(b1-4)GlcNAc
# Summary of the method: as §1
# [3] = target: Fuc(a1-2)Gal(b1-4)GlcNAc(b1-2)Man(a1-3)[Fuc(a1-2)Gal(b1-4)GlcNAc(b1-2)Man(a1-6)]Man(b1-4)GlcNAc(b1-4)GlcNAc
# Summary of the method: as §1
# [4] = target: Fuc(a1-2)Gal(b1-4)GlcNAc(b1-2)Man(a1-3)[Fuc(a1-2)Gal(b1-4)GlcNAc(b1-2)Man(a1-6)]Man(b1-4)GlcNAc(b1-4)[Fuc(a1-6)]GlcNAc
# Summary of the method: as §1
# [5] = target: Fuc(a1-2)Gal(b1-4)GlcNAc(b1-3)[Fuc(a1-3)[Gal(b1-4)]GlcNAc(b1-6)]Gal(b1-4)Glc
# Summary of the method: as §1
# [6] = target: Fuc(a1-2)Gal(b1-4)GlcNAc(b1-6)GalNAc
# Summary of the method: as §1
# [7] = target: Fuc(a1-2)Gal6S(b1-3)GlcNAc6S
# Summary of the method: as §1
# [8] = target: Fuc(a1-2)Gal6S(b1-4)GlcNAc
# Summary of the method: as §1
# [9] = target: Fuc(a1-2)[Gal(a1-3)]Gal(b1-3)GlcNAc(b1-6)GalNAc
# Summary of the method: as §1
# [10] = target: Fuc(a1-2)[Gal(a1-3)]Gal(b1-4)GlcNAc(b1-2)Man(a1-3)[Fuc(a1-2)[Gal(a1-3)]Gal(b1-4)GlcNAc(b1-2)Man(a1-6)]Man(b1-4)GlcNAc(b1-4)GlcNAc
# Summary of the method: as §1
# [11] = target: Fuc(a1-2)[GalNAc(a1-3)]Gal(b1-4)GlcNAc(b1-3)[Fuc(a1-2)[GalNAc(a1-3)]Gal(b1-4)GlcNAc(b1-6)]GalNAc
# Summary of the method: as §1
# [12] = target: Fuc(a1-3)[Gal(b1-4)]GlcNAc(b1-3)GalNAc
# Summary of the method: as §1
# [13] = target: Gal(b1-3)GlcNAc(b1-3)Gal(b1-4)GlcNAc(b1-3)Gal(b1-4)GlcNAc(b1-2)[Gal(b1-3)GlcNAc(b1-3)Gal(b1-4)GlcNAc(b1-3)Gal(b1-4)GlcNAc(b1-6)]Man(a1-6)[Gal(b1-3)GlcNAc(b1-3)Gal(b1-4)GlcNAc(b1-3)Gal(b1-4)GlcNAc(b1-2)Man(a1-3)]Man(b1-4)GlcNAc(b1-4)[Fuc(a1-6)]GlcNAc
# Summary of the method: as §1
# [14] = target: Gal(b1-3)GlcNAc(b1-3)Gal(b1-4)GlcNAc(b1-6)[Gal(b1-3)GlcNAc(b1-3)]Gal(b1-4)Glc
# Summary of the method: as §1
# [15] = target: Gal(b1-3)GlcNAc(b1-6)GalNAc
# Summary of the method: as §1
# [16] = target: Gal(b1-3)[Fuc(a1-4)]GlcNAc(b1-2)Man(a1-3)[Gal(b1-3)[Fuc(a1-4)]GlcNAc(b1-2)Man(a1-6)]Man(b1-4)GlcNAc(b1-4)GlcNAc
# Summary of the method: as §1
# [17] = target: Gal(b1-4)GlcNAc(b1-2)[Gal(b1-4)GlcNAc(b1-6)]Man(a1-6)[GlcNAc(b1-4)][Gal(b1-4)GlcNAc(b1-2)[Gal(b1-4)GlcNAc(b1-4)]Man(a1-3)]Man(b1-4)GlcNAc(b1-4)[Fuc(a1-6)]GlcNAc
# Summary of the method: as §1
# [18] = target: Gal(b1-4)GlcNAc(b1-3)Gal(b1-4)GlcNAc(b1-3)Gal(b1-4)GlcNAc(b1-3)Gal(b1-4)GlcNAc(b1-2)[Gal(b1-4)GlcNAc(b1-3)Gal(b1-4)GlcNAc(b1-3)Gal(b1-4)GlcNAc(b1-3)Gal(b1-4)GlcNAc(b1-6)]Man(a1-6)[Gal(b1-4)GlcNAc(b1-3)Gal(b1-4)GlcNAc(b1-3)Gal(b1-4)GlcNAc(b1-3)Gal(b1-4)GlcNAc(b1-2)Man(a1-3)]Man(b1-4)GlcNAc(b1-4)[Fuc(a1-6)]GlcNAc
# Summary of the method: as §1
# [19] = target: Gal(b1-4)GlcNAc(b1-3)Gal(b1-4)[Fuc(a1-3)GlcNAc(b1-6)]Gal(b1-4)Glc
# Summary of the method: as §1
# [20] = target: Gal(b1-4)GlcNAc(b1-6)Gal(b1-4)GlcNAc(b1-6)GalNAc
# Summary of the method: as §1
# [21] = target: Gal3S(b1-4)[Fuc(a1-3)]Glc6S
# Summary of the method: as §1
# [22] = target: Gal3S(b1-4)[Fuc(a1-3)]GlcNAc
# Summary of the method: as §1
# [23] = target: GalNAc(b1-4)GlcNAc
# Summary of the method: as §1
# [24] = target: GalNAc4S6S(b1-4)GlcNAc
# Summary of the method: as §1
# [25] = target: Glc(a1-4)Glc
# Summary of the method: as §1
# [26] = target: Glc(a1-6)Glc(a1-6)Glc
# Summary of the method: as §1
binder,measurement,setting,value
B1,glycan array binding signal (z-score),[1],-0.027
same,glycan array binding signal (z-score),[2],2.3
same,glycan array binding signal (z-score),[3],3.16
same,glycan array binding signal (z-score),[4],-0.105
same,glycan array binding signal (z-score),[5],-0.573
same,glycan array binding signal (z-score),[6],-0.108
same,glycan array binding signal (z-score),[7],2.06
same,glycan array binding signal (z-score),[8],-0.073
same,glycan array binding signal (z-score),[9],-0.112
same,glycan array binding signal (z-score),[10],0.383
same,glycan array binding signal (z-score),[11],-0.377
same,glycan array binding signal (z-score),[12],0.287
same,glycan array binding signal (z-score),[13],4.03
same,glycan array binding signal (z-score),[14],0.052
same,glycan array binding signal (z-score),[15],0.002
same,glycan array binding signal (z-score),[16],3.61
same,glycan array binding signal (z-score),[17],0.228
same,glycan array binding signal (z-score),[18],2.32
same,glycan array binding signal (z-score),[19],-0.093
same,glycan array binding signal (z-score),[20],-0.125
same,glycan array binding signal (z-score),[21],1.61
same,glycan array binding signal (z-score),[22],-0.723
same,glycan array binding signal (z-score),[23],0.123
same,glycan array binding signal (z-score),[24],-0.267
same,glycan array binding signal (z-score),[25],3.14
same,glycan array binding signal (z-score),[26],0.005
